Screens as filed in PubChem BioAssay.
D1 agonist: human D1 receptor agonism; AID 504660; actives 1% (n = 360,000); HEK293 T-REx D1 cells, calcium flux, agonist mode; P21728; activation, % at 2 µM; note: 0% is about no effect
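Tetracycline-induced HEK293 TREx D1 cells, force-coupled to calcium signalling, were dye-loaded with a no-wash calcium kit. Compound was pin-added after a 10 s baseline. Fluorescence was read kinetically at 1 cycle/s for 180 s, with calcium rises flagged as agonism.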
TRHR ag: agonists of human TRH receptor | P34981 | TRHR cells, calcium flux fluo-8, FDSS agonist mode | activation, % at 2 µM | actives 0.18% (n = 360,000) | AID 493084; note: 0% is about no effect
Target sequence (P34981 whole entry, looked up): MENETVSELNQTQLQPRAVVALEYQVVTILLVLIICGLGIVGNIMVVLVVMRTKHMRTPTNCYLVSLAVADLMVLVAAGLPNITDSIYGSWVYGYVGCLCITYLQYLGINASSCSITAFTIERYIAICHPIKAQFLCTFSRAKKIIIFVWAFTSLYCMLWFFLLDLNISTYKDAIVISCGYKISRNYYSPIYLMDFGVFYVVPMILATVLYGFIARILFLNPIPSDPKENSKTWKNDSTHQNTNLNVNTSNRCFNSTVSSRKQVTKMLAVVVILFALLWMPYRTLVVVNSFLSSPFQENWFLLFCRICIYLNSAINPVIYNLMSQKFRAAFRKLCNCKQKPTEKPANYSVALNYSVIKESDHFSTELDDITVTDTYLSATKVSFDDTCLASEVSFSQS
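Read-out: compound-evoked intracellular calcium rise in TRHR cells, fluo-8 dye, kinetic FDSS fluorescence at 1 s/cycle following a 10-cycle baseline. Cells cultured overnight before dye loading (30 min–1.5 h, RT).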
D1 antag: antagonists of human D1 dopamine receptor; P21728; HEK293 TREx D1 cells, calcium flux, dopamine EC80; stronger effect = lower value; activity change, negative = inhibition, % at 10 µM; actives 3.2% (n = 360,000); in the data active = activity change below about -30%; note: % is set by controls: 0 for no effect and ±100 for the full control effect
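Cells carrying a force-coupled, tetracycline-inducible human D1 receptor report calcium flux. Each well gets a 10 s baseline, compound with 180 s monitoring, then an EC80 dopamine stimulus with a second 180 s kinetic read.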
D1 potentiator: human D1 dopamine receptor positive modulation; actives 0.036% (n = 360,000); potentiation, % at 10 µM; HEK293 TREx D1 cells, calcium flux, dopamine EC20 potentiation; P21728; in the data active = potentiation above about 30%; note: 0% is about no effect
TRHR PAM: allosterically enhances the human TRH receptor | AID 493056 | actives 0.66% (n = 360,000) | P34981 | enhancement, % at 2 µM | TRHR cells, fluo-8 calcium fluorescence, EC20 TRH enhancement; in the data active = enhancement above about 30%; note: 0% is about no effect
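TRHR-expressing cells loaded with fluo-8 calcium dye were read kinetically (ex 480/em 530) during compound addition, then stimulated with an EC20 of TRH (10 nM final). Enhancement of the Gq-mediated intracellular calcium response was scored.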
An asterisk follows results filed as active; . = no result given; ! = not active in a repeat. Most compounds without a hit are left out; they make up all but 4.6% or so of the library. Cut-off read from the data, not from the text of the source, unless noted: active = activation above about 30%; inactive = the rest.

SMILES	D1 agonist	TRHR ag	D1 antag	D1 potentiator	TRHR PAM
CC(=O)c1cccc(NC(=O)c2nc(-c3ccccc3)n(-c3ccccc3C)n2)c1	20	0	-3	-1	-2
COc1ccc(OC)c(CCNC(=O)c2cnn(-c3ccccc3)c2-n2cccc2)c1	17	-1	-5	-5	-5
CCOC(=O)c1ccc(NC(=O)N2CCOc3ccccc32)cc1	9	1	-30*	-5	-8
CN(C)S(=O)(=O)c1ccc(S(=O)(=O)NCc2cccs2)cc1	3	1	17	-7	-1
Oc1ccc(CNc2ccc(C(F)(F)F)cc2Cl)c2cccnc12	8	-1	2	1	1
O=C1Nc2cc(C(=O)N3CCOCC3)ccc2SC1N1CCOCC1 (stereo not given)	-1	-1	-7	0	5
CCCCCSc1nnc2c(n1)OC(c1ccc(C)s1)N(C(C)=O)c1ccccc1-2 (stereo not given)	1	0	15	2	8
CCOc1ccccc1CNS(=O)(=O)c1ccc2c(c1)C(C)(C)C(=O)N2C	3	0	-35*!	0	1
Cc1cc2nc(C)c(=O)n(C)c2cc1C	-1	0	-38*	-8	11
O=C(Nc1ccc(Cl)cc1)c1cc2c(Cl)nc3ccccc3c2s1	3	1	-8	-6	48*
Cc1ccc(NC(=O)CSc2nccn2Cc2ccco2)cc1	7	3	2	5	-2
CCC1(c2ccc(F)cc2)NC(=O)N(CC(=O)NC2CC2)C1=O (stereo not given)	1	0	13	-5	20
Cc1[nH]c2ccccc2c1/C=N/NC(=O)c1cccc([N+](=O)[O-])c1	1	-1	-11	-2	2
CS(=O)(=O)Nc1cccc(-c2cc(F)c(S(=O)(=O)N3CCN(S(=O)(=O)c4ccc5c(c4)OCCO5)CC3)cc2F)c1	2	0	-17	4	2
CS(=O)(=O)c1ccc2nc(NC(=O)c3ccc(Cl)cc3)sc2c1	3	0	6	1	-2
COc1cccc(OCC(O)CN2CCC(Cc3ccccc3)CC2)c1 (stereo not given)	20	0	-31*	-6	-2
CC(=O)c1cccc(OCC(O)CNCC2COc3ccccc3O2)c1 (stereo not given)	45*	-2	-48*	-13	12
CC(=O)Nc1ccc(NC(=O)C2CCCN2S(=O)(=O)c2ccc3c(c2)CCCC(=O)N3)cc1 (stereo not given)	0	0	-1	3	5
CCCn1ccc2c(OCC(=O)Nc3ccc(F)cc3F)cccc2c1=O	0	0	.	-4	-1
C/C(=N\OC(=O)c1ccc(Cl)cc1)c1nccs1	1	0	-32*	-13	4
CCCCN1C(=O)C(O)(CC(=O)c2ccc(C(C)(C)C)cc2)c2ccccc21 (stereo not given)	28	-1	-49*	-5	2
COc1ccc(NC(=O)c2cnn(-c3ccc(F)cc3F)c2C2CCN(C(=O)OC(C)(C)C)CC2)cc1Cl	2	0	-8	-7	2
O=C(NC1CCCC1)C1CCCN1S(=O)(=O)c1cccc2cccnc12 (stereo not given)	1	0	-34*	-5	-4
Cc1cccc(N(C2C=CS(=O)(=O)C2)S(=O)(=O)c2ccccc2)c1 (stereo not given)	0	0	-60*	-5	-4
CCOc1ccc(NCc2cccn2-c2nnc(N3CCC(C(=O)NCCc4ccc(OC)c(OC)c4)CC3)s2)cc1	7	1	-31*	-3	-2
SMILES	D1 agonist	TRHR ag	D1 antag	D1 potentiator	TRHR PAM
Cc1ccc(OCC(=O)Nc2ccc(S(=O)(=O)N(C)C3CCN(C)CC3)cc2)c(C)c1	20	1	-24	-11	-2
C/C(=N\Nc1ccc([N+](=O)[O-])cc1)c1ccc(C#N)cc1	4	1	-6	-1	-8
O=c1cc(O)c(-c2ccc(Cl)cc2)c(Cl)[nH]1	2	-1	-2	2	0
Cc1ccc2c(CC(=O)N3CCN(c4cccc(Cl)c4)CC3)coc2c1C	4	0	0	4	-3
CC1CN(c2ccc([N+](=O)[O-])c(NCCOc3ccc(Cl)cc3)c2)CC(C)N1 (stereo not given)	39*	2	-9	-5	3
COc1ccccc1CCNC(=O)Cc1c(C)c2ccc(O)cc2oc1=O	-1	-1	-21	0	1
CN1CCN(C(=O)CCS(=O)(=O)c2cc3c(cc2Cl)NC(=O)CO3)CC1	5	0	-1	-12	39*
COC(=O)c1cc(C)nc2c1c(=O)nc(SCc1cccc(C(F)(F)F)c1)n2C1CC1	3	-1	-4	1	-1
